The values below come from PubChem BioAssay (NCI).

This is part of a sample that, as a whole, favours compounds with a hit. Of some 79,000 tested, about 15% had one in any assay. Unmarked numbers belong to inactive results. Activity calls are given as the source filed them. Rule as the data show it: active = growth inhibition above about 70%; inactive = the rest.

One assay can be described thus: NCI Yeast Anticancer Drug Screen. Data for the mec2-1 strain (AID 157). The conditions noted are these: S. cerevisiae mec2-1 strain, at 50.0 µM (retest, dose inferred, filed as 5.0), active compounds read high. An outline of the steps: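 Compounds were applied to mec2-1 yeast cells. Their growth was then compared with that of vehicle-treated cultures to give growth inhibition.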
As for `O=c1c2c3c(sc2nc2n1N=C(c1ccc(Br)cc1)CS2)CCCC3`, the growth inhibition is -11%.

Regarding `Cc1noc(NS(=O)(=O)c2ccc(N=Nc3cc(N=Nc4ccc(S(=O)(=O)Nc5onc(C)c5C)cc4)c4c(NC(=O)C(Cl)Cl)cccc4c3O)cc2)c1C` (tested in a mixture with another compound), the growth inhibition is 57%.

Turning to `CC(=O)OC1=CC2(OC(C)=O)CC(C)(C)C1C1C(=O)C=CC(=O)C12` (centres undefined), the growth inhibition is 10%.

`COC1CCC(/C(C#N)=C/c2ccco2)CC1` (centres undefined): the growth inhibition is 13%.

`CCN(CC)CCNc1cc(C)nc2c1ccc1c2ccc2c(NCCN(CC)CC)cc(C)nc21`: the growth inhibition is 98% (active).

Take `O=c1sc(=S)[nH]c2ccccc12`: the growth inhibition is 43%.

Take `Oc1c(Br)ccc2c(O)c(Br)ccc12`: the growth inhibition was 94% (active).

Turning to `Nc1ccccc1CCc1ccccc1`, the growth inhibition is 74% (active).

As to `Cc1cc2c(cc1O)CC[C@@H]1[C@@H]2CC[C@]2(C)[C@@H](O)CC[C@@H]12`, the growth inhibition is -16%.

Turning to `O=c1c2ccccc2sc2c([N+](=O)[O-])ccc(NCCNCCO)c12`, the growth inhibition is 99% (active).

In the case of `NC(=S)NNc1c([N+](=O)[O-])cnn(-c2ccccc2)c1=O`, the growth inhibition was 3%.

With `COc1ccccc1NC(=O)c1ccccc1F`, the growth inhibition was -41%.

In the case of `COc1ccc(/C=C2\SC(=S)N(/C=C(/C#N)C(=O)c3ccc4ccccc4c3)C2=O)cc1OC`, the growth inhibition is 99% (active).

For the compound `COC(=O)C1(OC(=O)CCC(=O)O)C(=O)NC2=C1C(=O)c1ccccc1C2=O` (centres undefined), the growth inhibition is -58%.

Take `Cc1cc(=O)c2c(ccc3cc4ccccc4cc32)[nH]1`: the growth inhibition was 58%.

Consider `CCc1nc(N)nc(N)c1-c1ccc(N(C)Cc2ccccc2)c([N+](=O)[O-])c1`, for which the growth inhibition is 0%.

As to `O=C1CSC(c2ccccc2O)N1c1ccc(-n2c(-c3ccccc3)nc3ccccc3c2=O)cc1` (centres undefined), the growth inhibition is 39%.

On to `O=C(C[P+](c1ccccc1)(c1ccccc1)c1ccccc1)c1ccc(Br)cc1`, for which the growth inhibition is 98% (active).

As to `O=NN(CCCl)C(=O)Oc1ccc(OC(=O)N(CCCl)N=O)cc1`, the growth inhibition was 99% (active).

As to `Cc1cccc(C[N+](C)(C)CCCO)c1C`, the growth inhibition is 0%.

In the case of `CC(C)NC(=O)OCCS(=O)c1c(Cl)c(Cl)nn1C` (centres undefined), the growth inhibition was 37%.

In the case of `COC1=CC(=O)[C@H]2CC(C)=CC[C@]2(C)C1=O`, the growth inhibition was 0%.

With `Oc1ccc(O)c2c(O)c3ccccc3c(O)c12`, the growth inhibition is 77% (active).

With `O=[N+]([O-])c1cc(Br)cc(Br)c1O`, the growth inhibition was 45%.

Still in this assay, the particulars now being: S. cerevisiae mec2-1 strain, at 50.0 µM, active compounds read high.
Take `CCOC(=O)/C=C(\CC(=O)OCC)C(=O)OCC`: the growth inhibition is 99.7% (active).

`Cc1cc(Cl)cc2c1NC(=O)C2(O)C(C)C(=O)c1ccc(Cl)cc1` (centres undefined): the growth inhibition was 98.5% (active).

With `C=CS(=O)(=O)c1ccc([N+](=O)[O-])cc1`, the growth inhibition is 99.7% (active).

As to `Oc1cc(Br)ccc1/C=N/Nc1ccccn1`, the growth inhibition is -13.6%.

On to `CC(C)C(CC(C)(C)C)OC(=O)Nc1cccc2ccccc12` (centres undefined), for which the growth inhibition was 26.4%.

In the case of `CC(=O)[O-].O=C(N/N=C/c1ccccc1[O-])c1ccccc1.[Zn+2]`, the growth inhibition is 14.6%.

For the compound `COc1cc(C2C(C(=O)Nc3ccc(Cl)c(Cl)c3)=C(C)NC(C)=C2C(=O)Nc2ccc(Cl)c(Cl)c2)ccc1O`, the growth inhibition was 90.6% (active).

`[Ce+3].[Cl-].[O-]/N=C(\c1ccccc1)c1ccccn1.[O-]/N=C(\c1ccccc1)c1ccccn1.[O-]/N=C(\c1ccccc1)c1ccccn1`: the growth inhibition was 85.4% (active).

With `CCCCCCCCN1C(=O)c2ccccc2S1(=O)=O`, the growth inhibition is 32.1%.

Consider `CC(=O)N(C1=C(Cl)C(=O)c2ccccc2C1=O)c1ccc(C)cc1`, for which the growth inhibition was 99.5% (active).

`COc1ccc(Cl)c(-c2cc(OC)c(N=N/C(=N/Nc3ccc([N+](=O)[O-])cc3)c3ccc([N+](=O)[O-])cc3)cc2Cl)c1`: the growth inhibition is 45.5%.

As to `CCOC(=O)CSC(=S)N1CCOCC1`, the growth inhibition is -9.1%.

In the case of `CC1(C)COC(c2cccc(C(O)c3ccc(Cl)cc3)c2)=N1` (centres undefined), the growth inhibition was 68%.

With `COc1ccc(/C=C/C(C(=O)O)C(=O)O)cc1`, the growth inhibition is 76% (active).

Turning to `COc1ccc2c(Cc3ccc(O)cc3)cncc2c1O`, the growth inhibition is 51.5%.

For the compound `COC1=CC23C=CC1[C@@H](c1ccccc1)C2=C(C)C(=O)N3C(=O)NC1CCCCC1` (some centres undefined), the growth inhibition was 68.2%.

As for `O=c1c2c3c(sc2nc2n1N=C(c1ccc(Br)cc1)CS2)CCCC3`, the growth inhibition is -0.4%.

For the compound `Cc1noc(NS(=O)(=O)c2ccc(N=Nc3cc(N=Nc4ccc(S(=O)(=O)Nc5onc(C)c5C)cc4)c4c(NC(=O)C(Cl)Cl)cccc4c3O)cc2)c1C` (tested in a mixture with another compound), the growth inhibition is 74.5% (active).

On to `CC(=O)OC1=CC2(OC(C)=O)CC(C)(C)C1C1C(=O)C=CC(=O)C12` (centres undefined), for which the growth inhibition was 65.3%.

Consider `COC1CCC(/C(C#N)=C/c2ccco2)CC1` (centres undefined), for which the growth inhibition was 57.3%.

As to `CCN(CC)CCNc1cc(C)nc2c1ccc1c2ccc2c(NCCN(CC)CC)cc(C)nc21`, the growth inhibition is 98% (active).

`O=c1sc(=S)[nH]c2ccccc12`: the growth inhibition was 69.1%.

`Oc1c(Br)ccc2c(O)c(Br)ccc12`: the growth inhibition is 91% (active).

Turning to `Nc1ccccc1CCc1ccccc1`, the growth inhibition is 84.5% (active).

As to `Cc1cc2c(cc1O)CC[C@@H]1[C@@H]2CC[C@]2(C)[C@@H](O)CC[C@@H]12`, the growth inhibition was 35.2%.

With `O=c1c2ccccc2sc2c([N+](=O)[O-])ccc(NCCNCCO)c12`, the growth inhibition was 92.1% (active).

Take `NC(=S)NNc1c([N+](=O)[O-])cnn(-c2ccccc2)c1=O`: the growth inhibition was 3.05%.

Consider `COc1ccccc1NC(=O)c1ccccc1F`, for which the growth inhibition was 10.7%.

As for `COc1ccc(/C=C2\SC(=S)N(/C=C(/C#N)C(=O)c3ccc4ccccc4c3)C2=O)cc1OC`, the growth inhibition was 98.5% (active).

With `COC(=O)C1(OC(=O)CCC(=O)O)C(=O)NC2=C1C(=O)c1ccccc1C2=O` (centres undefined), the growth inhibition is 12%.

`Cc1cc(=O)c2c(ccc3cc4ccccc4cc32)[nH]1`: the growth inhibition is 38.1%.

For the compound `CCc1nc(N)nc(N)c1-c1ccc(N(C)Cc2ccccc2)c([N+](=O)[O-])c1`, the growth inhibition was 22.1%.

Consider `O=C1CSC(c2ccccc2O)N1c1ccc(-n2c(-c3ccccc3)nc3ccccc3c2=O)cc1` (centres undefined), for which the growth inhibition was 64.4%.

Turning to `O=C(C[P+](c1ccccc1)(c1ccccc1)c1ccccc1)c1ccc(Br)cc1`, the growth inhibition is 97.4% (active).

In the case of `O=NN(CCCl)C(=O)Oc1ccc(OC(=O)N(CCCl)N=O)cc1`, the growth inhibition was 91% (active).

Regarding `Cc1cccc(C[N+](C)(C)CCCO)c1C`, the growth inhibition was -24.6%.

Take `CC(C)NC(=O)OCCS(=O)c1c(Cl)c(Cl)nn1C` (centres undefined): the growth inhibition is 99.2% (active).

For `COC1=CC(=O)[C@H]2CC(C)=CC[C@]2(C)C1=O`, the growth inhibition was 6.55%.

Take `Oc1ccc(O)c2c(O)c3ccccc3c(O)c12`: the growth inhibition is 50.4%.

As to `O=[N+]([O-])c1cc(Br)cc(Br)c1O`, the growth inhibition is 49.6%.
